Results filed as inconclusive are left out. Activity calls are given as the source filed them. The call rests on the fitted dose curve; in most records, active means well fitted inhibition curve with a large enough effect; inconclusive means small, poorly fitted or top-dose-only effect; inactive means flat fitted curve, though single readings scatter.
On the % scale 0 is the no-effect control and ±100 the full control effect.

Sequence of Calcium and integrin-binding protein 1 (Homo sapiens) (Q99828 whole entry, looked up): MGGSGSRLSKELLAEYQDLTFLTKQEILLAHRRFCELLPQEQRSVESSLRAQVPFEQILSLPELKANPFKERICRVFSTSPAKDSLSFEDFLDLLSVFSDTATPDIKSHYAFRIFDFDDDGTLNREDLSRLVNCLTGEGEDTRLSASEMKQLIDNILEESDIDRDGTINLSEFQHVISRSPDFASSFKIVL

The assay deals with Calcium and integrin-binding protein 1 (Homo sapiens) (UniProt Q99828). Nature of the assay: Primary qHTS for Identification of Calcium Integrin Binding Protein 1 (CIB1) Competitor (AID 1508620). Further: top concentration of the series differs between compounds. The note with it: CIB1-GST / FITC-alphaIIb peptide fluorescence polarization; series mostly up to 114 µM; activity change, negative = inhibition: at the top concentration. In short, it runs like this:
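Fluorescence polarization competition: GST-tagged CIB1 (1 uM final) preincubated with compound 15 min at room temperature, then FITC-labelled alphaIIb peptide (100 nM final) added. After 15 min at room temperature, polarization read at Ex 480/Em 540.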
On the technique in general: Quantitative high-throughput screening tests each substance at several concentrations.
Take `N#Cc1c(-c2cccc(C(F)(F)F)c2)no[n+]1[O-]`: the “activity change, negative = inhibition” value is -0.333% (inactive).

On to `Brc1ccc(-c2csc(N3CCCCC3)n2)cc1`, for which the “activity change, negative = inhibition” value was -1.81% (inactive).

As for `Cc1cnc(NC(=O)c2ccc(-c3cccc([N+](=O)[O-])c3)o2)s1`, the “activity change, negative = inhibition” value is 1.51% (inactive).

In the case of `Cc1ccc(-c2no[n+]([O-])c2C#N)cc1`, the “activity change, negative = inhibition” value is -1.59% (inactive).

On to `COc1cc(F)c(S(=O)(=O)N2CCN(S(=O)(=O)c3cccc(NC(C)=O)c3)CC2)c(F)c1`, for which the “activity change, negative = inhibition” value was -4.54% (inactive).

On to `N#Cc1nc(Nc2cc(F)cc(F)c2)nc(NC2CCCC2)n1`, for which the “activity change, negative = inhibition” value was -0.12% (inactive).

In the case of `Nc1ccc(S(=O)(=O)N2CCN(S(=O)(=O)c3c(F)cccc3F)CC2)cc1`, the “activity change, negative = inhibition” value was -1.2% (inactive).

On to `c1nc(N2CCOCC2)c2cc(-c3ccc4c(c3)OCO4)ccc2n1`, for which the “activity change, negative = inhibition” value is -2.44% (inactive).

Consider `Cn1c2cc(Br)sc2c2cnn(Cc3ccc(F)cc3F)c(=O)c21`, for which the “activity change, negative = inhibition” value is 5.2% (inactive).

For the molecule `CC(=O)Nc1sc2c(c1-c1ccc(N(C)C)cc1)CCNC2`, the “activity change, negative = inhibition” value is -29.3% (inactive).

In the case of `Cc1csc(CN(C)c2ncnc3ccc(-c4ccc5c(c4)OCO5)cc23)n1`, the “activity change, negative = inhibition” value is -1.61% (inactive).

In the case of `CNc1sc(-c2cccc3ccccc23)nc1C(=O)OC`, the “activity change, negative = inhibition” value is -6.81% (inactive).

For the molecule `O=C1CN(S(=O)(=O)c2c(F)cccc2F)CCN1S(=O)(=O)c1ccc2c(c1)OCCO2`, the “activity change, negative = inhibition” value was 7.19% (inactive).

Consider `Cc1nc(-c2ccccc2)oc1-c1ccc2ncnc(NCCc3cnc[nH]3)c2c1`, for which the “activity change, negative = inhibition” value was -1.36% (inactive).

Regarding `O=C(O)c1ccc(-n2cccc2/C=C2\SC(=O)N(Cc3ccc(F)cc3)C2=O)cc1`, the “activity change, negative = inhibition” value is 5.21% (inactive).

In the case of `CC(=O)N[C@@H](Cc1ccc(O)cc1)C(=O)N[C@H](C(=O)N[C@@H](C)C(=O)N[C@H](C#N)CC(=O)O)C(C)C`, the “activity change, negative = inhibition” value is 3.79% (inactive).

As to `O=S(=O)(Nc1nc(-c2ccccc2C(F)(F)F)nc2ccccc12)c1ccc(-c2ccnc(C(F)(F)F)c2)cc1`, the “activity change, negative = inhibition” value was -13.7% (inactive).

Turning to `Cc1cc(C)nc(NC(=S)N2CCN(c3cc(Cl)c(Cl)c(Cl)c3)CC2)c1`, the “activity change, negative = inhibition” value was 5.25% (inactive).

As to `CC(=O)c1ccc(NC(=O)Nc2nnc(-c3ccncc3)s2)cc1`, the “activity change, negative = inhibition” value is 6.66% (inactive).

Consider `O=C(Cn1nc(-c2ccncc2)ccc1=O)NCCc1ccccc1`, for which the “activity change, negative = inhibition” value is 6.99% (inactive).

Regarding `Cc1cn([C@H]2C[C@H](N[S+](=O)([O-])Cc3cccc(Cl)c3)[C@@H](CO)O2)c(=O)[nH]c1=O`, the “activity change, negative = inhibition” value is -0.58% (inactive).

Regarding `Cc1ccc(N2CCN(C(=S)Nc3cc(C)ccn3)CC2)cc1`, the “activity change, negative = inhibition” value is -9.46% (inactive).

Source of the values: PubChem BioAssay (NCATS).
